Measurements from PubChem BioAssay (NCI).
Several values for one entry are separate records, joined by “and”; a condition that tells them apart may be missing. Identical values can stand only once. The panel holds about 83,000 compounds, 20% with a hit somewhere; the sample as a whole holds those more often.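 Growth was measured after 48 h exposure to one concentration of compound in 96-well plates. Values under 10 count as active.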 Activity calls are given as the source filed them.

Legend:
Experiment in all cases: NCI-60 one-dose screen, 48 h (100 = growth as untreated, 0 = no growth, -100 = all killed)
Conditions in all cases: 10 µM unless noted
[1] = system: NCI-H23 lung
[2] = system: NCI-H226 lung
[3] = system: NCI-H322M lung
[4] = system: HOP-62 NSCLC
[5] = system: NCI-H460 lung
[6] = system: HOP-92 NSCLC
[7] = system: A549/ATCC NSCLC
[8] = system: 786-0 renal
[9] = system: COLO 205 colon
[10] = system: DU-145 prostate
[11] = system: K-562 leukemia
[12] = system: MALME-3M melanoma
[13] = system: MDA-MB-231 breast
[14] = system: RXF 393 renal
[15] = system: SF-268 CNS
[16] = system: SF-295 CNS
[17] = system: SF-539 CNS
[18] = system: UACC-257 melanoma
[19] = system: M14 melanoma
[20] = system: NCI-H522 lung

Measured: growth

CNc1ccc(N)cc1
inactive: [1] 103% | [2] 96.4% | [3] 103% | [4] 106% | [5] 106% | [6] 135% | [7] 111% | [8] 110% | [9] 141% | [10] 121% | [11] 135% | [12] 98.1% | [13] 99% | [14] 214% | [15] 114% | [16] 108% | [17] 96.8% | [18] 137% | [19] 112%

CN(C)C(=O)SC1=C(c2c(Cl)cccc2Cl)C(=O)c2ccccc21
active: [6] 3.58% | [9] -81.8% | [10] -8.29% | [11] -8.92% | [12] -69.7% | [14] -27.5%
inactive: [1] 70.6% | [2] 111% | [3] 98.3% | [4] 92.2% | [5] 98.7% | [7] 110% | [8] 71.5% | [13] 80.6% | [15] 13.3% | [16] 103% | [17] 91.1% | [18] 48.8% | [19] 23.2%

Cc1ccnc(NC(c2ccccc2)c2ccc3cccnc3c2O)c1 (stereo not given)
inactive: [1] 47.8% | [2] 57.8% | [3] 38.4% | [4] 54.1% | [6] 67.8% | [7] 39% | [8] 34.1% | [9] 36.8% | [10] 47.8% | [11] 21.4% | [12] 62.4% | [13] 48.5% | [14] 66.9% | [15] 34.7% | [16] 26% | [17] 24.7% | [18] 41.7% | [19] 36.8%
active: [5] 5.96%

CCN(CC)CC(C)(C)C(=O)/C=C/c1ccc(Cl)c(Cl)c1
active: [1] 7.58% | [2] -15.3% | [5] -9.28% | [6] -3.59% | [8] -60.2% | [9] -53.4% | [10] -61.6% | [11] 1.04% | [12] -52.7% | [13] -48.8% | [14] -81.9% | [15] -0.0402% | [17] -50.4% | [18] -5.04% | [19] -43.5%
inactive: [3] 22.7% | [4] 46.1% | [7] 33.3% | [16] 48.1%

CC(C)(C)CC(C)(C)c1ccc(OCCSC(=N)N)cc1
inactive: [1] 60.7% | [2] 71.8% | [3] 71.6% | [4] 98.4% | [5] 35% | [6] 17.7% | [7] 77.2% | [8] 28.2% | [10] 72.4% | [14] 60.8% | [15] 55% | [18] 76.7%
active: [9] -76.9% | [11] 0.322% | [12] -0.257% | [13] -7.07% | [16] -34.7% | [17] -6.57% | [19] -48.5%

O=C1N[C@H]2[C@H](CS[C@H]2CCCCC(=O)N(CCP(c2ccccc2)c2ccccc2)CCP(c2ccccc2)c2ccccc2)N1
inactive: [1] 67.8% | [2] 89.5% | [3] 79.2% | [4] 80.3% | [5] 41.3% | [6] 56.1% | [7] 76.6% | [8] 82.8% | [9] 29.9% | [10] 95.6% | [11] 69.3% | [12] 91.7% | [13] 80.9% | [14] 96.5% | [15] 88.8% | [16] 83.6% | [17] 99.5% | [18] 79.6% | [19] 97.3%

CC1(C)CC([P+](c2ccccc2)(c2ccccc2)c2ccccc2)=NN1
inactive: [1] 28.1% | [2] 53.1% | [3] 81.1% | [4] 76.6% | [5] 17.2% | [7] 37.1% | [8] 80.4% | [10] 49.6% | [12] 21.2% | [13] 65.4% | [14] 59.6% | [15] 41.1% | [16] 53.2% | [17] 51% | [19] 71.9%
active: [6] -1.14% | [9] -49.9% | [11] 9.92% | [18] 2.89%

Cc1ccc(N=C=C(c2ccccc2)c2ccccc2)cc1
active: [11] 8.39% | [19] -7.3%
inactive: [1] 81% | [2] 90.3% | [3] 98.1% | [4] 104% | [5] 97.3% | [6] 79.2% | [7] 97.5% | [8] 70.1% | [9] 114% | [10] 108% | [12] 95% | [13] 83.3% | [14] 92.5% | [15] 93.5% | [16] 98% | [17] 91% | [18] 89.1%

N#CC1C(=O)SC2c3ccccc3C(=O)c3ccccc3C12 (stereo not given)
inactive: [1] 104% | [2] 94.8% | [3] 98.8% | [4] 96.1% | [5] 96.9% | [20] 94.9% | [7] 84.9% | [8] 96.8% | [9] 107% | [10] 107% | [11] 94.9% | [12] 101% | [13] 98% | [14] 101% | [15] 101% | [16] 113% | [17] 114% | [18] 101% | [19] 109%

N#CSCc1c(Cl)cccc1Cl
active: [19] 9.86%
inactive: [1] 34.7% | [2] 99.3% | [3] 97.9% | [4] 79.1% | [5] 106% | [7] 97.6% | [8] 71.5% | [9] 49.6% | [10] 21% | [11] 83.8% | [12] 47.1% | [13] 80.4% | [14] 50.1% | [15] 53.3% | [16] 94.8% | [17] 88.5% | [18] 79.5%

CCC1OC(OC)C=CC1=O (stereo not given)
inactive: [1] 106% | [2] 103% | [3] 108% | [4] 98.2% | [5] 108% | [20] 95.5% | [7] 102% | [8] 99.9% | [9] 103% | [10] 107% | [11] 87.2% | [12] 99.9% | [13] 106% | [14] 113% | [15] 108% | [16] 98.1% | [17] 101% | [18] 117% | [19] 104%

CN1c2ccccc2C(C)(C)C12C=Cc1cc(O)ccc1O2 (stereo not given)
inactive: [1] 52.3% | [2] 89% | [3] 109% | [4] 82.8% | [5] 67.9% | [7] 75.2% | [8] 87.1% | [9] 78.2% | [10] 52.1% | [11] 12% | [12] 69.1% | [13] 60.9% | [14] 57.1% | [15] 15.4% | [16] 55.9% | [17] 25.8% | [18] 56.7% | [19] 17.9%

COC(=O)[C@@]12OC[C@]34[C@H]([C@@H](O)[C@@H]1O)[C@@]1(C)[C@H](O)C(=O)C=C(C)[C@@H]1C[C@H]3OC(=O)C(OC(C)=O)[C@@H]24 (stereo not given in full)
active: [1] -48.7% | [2] -65.4% | [3] -28.9% | [4] -30.7% | [5] -43.4% | [7] -19.4% | [8] -38.9% | [9] -64.3% | [10] -64.4% | [11] -60% | [12] -70.1% | [13] -39.5% | [14] -63.6% | [15] -31.2% | [16] -53.9% | [17] -36.7% | [18] -54.4% | [19] -84.9%

O=Nc1ccccc1N=O
active: [20] -60.8%
inactive: [1] 71.9% | [2] 88.5% | [3] 84.2% | [4] 96% | [5] 93.5% | [7] 86.2% | [8] 116% | [9] 83.4% | [10] 91.2% | [11] 76.4% | [12] 74.9% | [13] 95.8% | [14] 101% | [15] 89.4% | [16] 85.9% | [17] 76.2% | [18] 80.9% | [19] 81.7%

COc1cc(/C=C/C(C)=O)ccc1O
inactive: [1] 96.6% and 94.1% | [2] 95.3% and 111% | [3] 88.4% and 115% | [4] 94.2% and 111% | [5] 102% and 110% | [7] 98.1% and 100% | [8] 121% and 114% | [9] 97.5% and 120% | [10] 105% and 101% | [11] 105% and 98.2% | [12] 90.6% and 137% | [13] 96.4% and 111% | [14] 100% and 121% | [15] 90.3% and 99% | [16] 107% and 114% | [17] 86.1% and 93.9% | [18] 106% and 109% | [19] 99.7% and 101%

O=C(Nc1ccccc1)Oc1c(Cl)c(Cl)c(Cl)c(Cl)c1Cl
inactive: [1] 93.8% and 93.2% | [2] 96.2% and 88.3% | [3] 94.1% and 106% | [4] 101% and 78.8% | [5] 109% and 103% | [20] 87.9% | [7] 106% and 91.9% | [8] 105% and 97.1% | [9] 97.9% and 106% | [10] 110% and 101% | [11] 101% and 93.9% | [12] 89% and 104% | [13] 88.2% and 94.2% | [14] 113% and 110% | [15] 94.2% and 98.8% | [16] 97.4% and 91.8% | [17] 99.7% and 90.6% | [18] 109% and 103% | [19] 101% and 95.3%
